The text below walks through data of the supplement of paper PMC8007513.

Structures are written as SMILES. Counter-ions that a name gives are not always drawn. ± gives the standard error. The campaign covered roughly 1,300 compounds. About 130 (10%) showed an effect of 50% or more. The list comes from a sample in which strong results are over-represented; it also holds similar structures and randomly drawn compounds.

This test relates to Trichoderma virens ATCC 9645. Description: growth yield (OD600) with compound + IPBC relative to untreated control; higher = less growth inhibition. The conditions noted are these: compound concentration: 100 uM, IPBC concentration: 200 ng/ml. A digest of the protocol:
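Growth appears as means of duplicate screens, relative to the control containing neither agent. To obtain it, OD600 was read on a BioTek EL800 at 40 h and 72 h. The cultures were 100 μl aliquots in 96-well plates at 30 °C, holding Trichoderma virens ATCC 9645 spores at 15,000 spores ml^−1 in potato dextrose broth, library compounds at 100 μM final, and, in some wells, a biocide at 200 ng ml^−1.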

Turning to `CN(C)[C@@H]1C(O)=C(C(N)=O)C(=O)[C@@]2(O)C(O)=C3C(=O)c4c(O)ccc(Cl)c4[C@@H](O)[C@H]3C[C@@H]12` [Demeclocycline hydrochloride] + CCCCNC(=O)OCC#CI [3-iodo-2-propynyl butylcarbamate (IPBC)], the growth yield by setting is: (40 h) 68.8 ± 2.4%; (72 h) 76.1 ± 1.1%.
The matching figures for `CC(C)CC(N(C)C)C1(c2ccc(Cl)cc2)CCC1` (centres undefined) [Sibutramine hydrochloride] + CCCCNC(=O)OCC#CI [3-iodo-2-propynyl butylcarbamate (IPBC)]: 76.7 ± 0.79% and 90.82 ± 0.42%.
Consider `CCC[C@H](N[C@@H](C)C(=O)N1[C@H](C(=O)O)C[C@@H]2CCCC[C@@H]21)C(=O)OCC` [Perindopril] + CCCCNC(=O)OCC#CI [3-iodo-2-propynyl butylcarbamate (IPBC)], for which the growth yield by setting is: (40 h) 98.8 ± 5.1%; (72 h) 97.5 ± 3.1%.
With `COC(=O)Nc1nc2cc([S+]([O-])c3ccccc3)ccc2[nH]1` (centres undefined) [Oxfendazol] + CCCCNC(=O)OCC#CI [3-iodo-2-propynyl butylcarbamate (IPBC)], the growth yield (40 h) was determined as 93.4 ± 6.3% and the growth yield (72 h) is 98.2 ± 4.2%.
As to `CCCOc1ccc2[nH]c(NC(=O)OC)nc2c1` [Oxibendazol] + CCCCNC(=O)OCC#CI [3-iodo-2-propynyl butylcarbamate (IPBC)], the growth yield runs as follows: (40 h) 44.6 ± 2.1%; (72 h) 85 ± 4.8%.
Turning to `COC(=O)Nc1nc2cc(C(=O)c3ccccc3)ccc2[nH]1` [Mebendazole] + CCCCNC(=O)OCC#CI [3-iodo-2-propynyl butylcarbamate (IPBC)], the growth yield came out at 68 ± 1.9% (40 h) and 89.36 ± 0.63% (72 h).
As for `COC(=O)Nc1nc2cc(C(=O)c3ccc(F)cc3)ccc2[nH]1` [Flubendazol] + CCCCNC(=O)OCC#CI [3-iodo-2-propynyl butylcarbamate (IPBC)], the growth yield by setting is: (40 h) 86.4 ± 5.4%; (72 h) 91.1 ± 4.9%.
As for `CCCSc1ccc2[nH]c(NC(=O)OC)nc2c1` [Albendazole] + CCCCNC(=O)OCC#CI [3-iodo-2-propynyl butylcarbamate (IPBC)], the growth yield (40 h) worked out at 87.7 ± 8.9% and the growth yield (72 h) is 99.7 ± 2.8%.
In the case of `CCCCc1ccc2[nH]c(NC(=O)OC)nc2c1` [Parbendazole] + CCCCNC(=O)OCC#CI [3-iodo-2-propynyl butylcarbamate (IPBC)], the growth yield runs as follows: (40 h) 27 ± 4.1%; (72 h) 80.2 ± 2.2%.
The matching figures for `N#Cc1cc(NC(=O)C(=O)O)c(Cl)c(NC(=O)C(=O)O)c1` [Lodoxamide] + CCCCNC(=O)OCC#CI [3-iodo-2-propynyl butylcarbamate (IPBC)]: 114 ± 10% and 109 ± 12%.
Take `C=C(NC(=O)C(=C)NC(=O)c1csc(C2=N[C@@H]3c4csc(n4)[C@H]4NC(=O)c5csc(n5)[C@H]([C@](C)(O)[C@@H](C)O)NC(=O)[C@H]5CSC(=N5)/C(=C/C)NC(=O)[C@H]([C@@H](C)O)NC(=O)c5csc(n5)[C@]3(CC2)NC(=O)[C@H](C)NC(=O)C(=C)NC(=O)[C@H](C)NC(=O)[C@H]([C@@H](C)CC)N[C@@H]2C=Cc3c([C@H](C)O)cc(nc3[C@H]2O)C(=O)O[C@@H]4C)n1)C(N)=O` [Thiostrepton] + CCCCNC(=O)OCC#CI [3-iodo-2-propynyl butylcarbamate (IPBC)]: the growth yield runs as follows: (40 h) 101 ± 2.5%; (72 h) 100 ± 1.6%.
`CNCCC=C1c2ccccc2CCc2ccccc21` [Nortriptyline hydrochloride] + CCCCNC(=O)OCC#CI [3-iodo-2-propynyl butylcarbamate (IPBC)]: the growth yield by setting is: (40 h) 70.5 ± 2.2%; (72 h) 94.28 ± 0.73%.
The matching figures for `COC(=O)C1=C(C#N)NC(C)=C(C(=O)OC(C)C)C1c1cccc([N+](=O)[O-])c1` (centres undefined) [Nilvadipine] + CCCCNC(=O)OCC#CI [3-iodo-2-propynyl butylcarbamate (IPBC)]: 107.2 ± 0.16% and 102 ± 2.5%.
The matching figures for `Cc1cc(O)c(C(=O)N[C@@H](C(=O)N[C@@H]2C(=O)N3C(C(=O)O)=C(CSc4nnnn4C)CS[C@H]23)c2ccc(O)cc2)cn1` [Cefpiramide] + CCCCNC(=O)OCC#CI [3-iodo-2-propynyl butylcarbamate (IPBC)]: 89.4 ± 2.7% and 90.9 ± 1.4%.
For `CN(C)C/C=C(/c1ccc(Br)cc1)c1cccnc1` [Zimelidine dihydrochloride monohydrate] + CCCCNC(=O)OCC#CI [3-iodo-2-propynyl butylcarbamate (IPBC)], the growth yield was determined as 77.8 ± 0.95% (40 h) and 93.5 ± 2.1% (72 h).
As to `C=C[C@H]1CN2CC[C@H]1C[C@@H]2[C@@H](O)c1ccnc2ccc(OC)cc12` [Quinidine hydrochloride monohydrate] + CCCCNC(=O)OCC#CI [3-iodo-2-propynyl butylcarbamate (IPBC)], the growth yield is 77.7 ± 7.5% (40 h) and 89.8 ± 6.3% (72 h).
Consider `O=C(c1ccc(F)cc1)C1CCN(CCn2c(=O)[nH]c3ccccc3c2=O)CC1` [Ketanserin tartrate hydrate] + CCCCNC(=O)OCC#CI [3-iodo-2-propynyl butylcarbamate (IPBC)], for which the growth yield by setting is: (40 h) 98.5 ± 8.3%; (72 h) 101 ± 3.2%.
The matching figures for `CCNC(=O)CCC/C=C\C[C@@H]1[C@@H](/C=C/[C@@H](O)CCc2ccccc2)[C@H](O)C[C@@H]1O` [Bimatoprost] + CCCCNC(=O)OCC#CI [3-iodo-2-propynyl butylcarbamate (IPBC)]: 94.5 ± 5.6% and 95.4 ± 4.2%.
Consider `Cc1nc2n(c(=O)c1CCN1CCC(c3noc4cc(F)ccc34)CC1)CCCC2O` (centres undefined) [Paliperidone] + CCCCNC(=O)OCC#CI [3-iodo-2-propynyl butylcarbamate (IPBC)], for which the growth yield is, setting by setting: (40 h) 82.28 ± 0.32%; (72 h) 90.09 ± 0.32%.
`Nc1c(Br)cc(Br)cc1CN[C@H]1CC[C@H](O)CC1` [Ambroxol hydrochloride] + CCCCNC(=O)OCC#CI [3-iodo-2-propynyl butylcarbamate (IPBC)]: the growth yield was found to be 73.2 ± 2.1% (40 h) and 88.9 ± 2.5% (72 h).
`CCOC(=O)OC(C)OC(=O)[C@@H]1N2C(=O)[C@@H](NC(=O)[C@H](N)c3ccccc3)[C@H]2SC1(C)C` (some centres undefined) [Bacampicillin hydrochloride] + CCCCNC(=O)OCC#CI [3-iodo-2-propynyl butylcarbamate (IPBC)]: the growth yield by setting is: (40 h) 89.1 ± 7.5%; (72 h) 92.3 ± 3.8%.
The matching figures for `CCN(CC)CC#CCOC(=O)C(O)(c1ccccc1)C1CCCCC1` (centres undefined) [Oxybutynin chloride] + CCCCNC(=O)OCC#CI [3-iodo-2-propynyl butylcarbamate (IPBC)]: 74.18 ± 0.16% and 88.52 ± 0.63%.
With `CCn1cc(C(=O)O)c(=O)c2cnc(N3CCCC3)nc21` [Piromidic acid] + CCCCNC(=O)OCC#CI [3-iodo-2-propynyl butylcarbamate (IPBC)], the growth yield was 99.9 ± 14% (40 h) and 99.5 ± 5.3% (72 h).
Consider `CCn1cc(C(=O)O)c(=O)c2cnc(N3CCNCC3)nc21` [Pipemidic acid] + CCCCNC(=O)OCC#CI [3-iodo-2-propynyl butylcarbamate (IPBC)], for which the growth yield came out at 85.1 ± 3.2% (40 h) and 90.1 ± 3% (72 h).
Consider `CCn1cc(C(=O)O)c(=O)c2ccc(C)nc21` [Nalidixic acid sodium salt] + CCCCNC(=O)OCC#CI [3-iodo-2-propynyl butylcarbamate (IPBC)], for which the growth yield (40 h) is 49.2 ± 1.6% and the growth yield (72 h) worked out at 100 ± 2.1%.
With `COc1ccc(C(CN(C)C)C2(O)CCCCC2)cc1` (centres undefined) [Venlafaxine] + CCCCNC(=O)OCC#CI [3-iodo-2-propynyl butylcarbamate (IPBC)], the growth yield was found to be 85.6 ± 4.3% (40 h) and 89 ± 3% (72 h).
The matching figures for `CC(C(=O)O)c1ccc2c(c1)[nH]c1ccc(Cl)cc12` (centres undefined) [Carprofen] + CCCCNC(=O)OCC#CI [3-iodo-2-propynyl butylcarbamate (IPBC)]: 33.2 ± 0.16% and 68.3 ± 1.1%.
The matching figures for `CC(C(=O)O)c1ccc(C(=O)c2cccs2)cc1` (centres undefined) [Suprofen] + CCCCNC(=O)OCC#CI [3-iodo-2-propynyl butylcarbamate (IPBC)]: 86.6 ± 14% and 89.1 ± 8.6%.
For the compound `CC(C)Cc1ccc([C@H](C)C(=O)O)cc1` [S-(+)-ibuprofen] + CCCCNC(=O)OCC#CI [3-iodo-2-propynyl butylcarbamate (IPBC)], the growth yield runs as follows: (40 h) 70.68 ± 0.16%; (72 h) 96.7 ± 1.7%.
As to `CC(C)(C)NC[C@H](O)COc1cccc2c1CCCC2=O` [(-) -Levobunolol hydrochloride] + CCCCNC(=O)OCC#CI [3-iodo-2-propynyl butylcarbamate (IPBC)], the growth yield by setting is: (40 h) 97.8 ± 16%; (72 h) 99.2 ± 11%.
For `c1ccc(C2CN3CCSC3=N2)cc1` (centres undefined) [Tetramisole hydrochloride] + CCCCNC(=O)OCC#CI [3-iodo-2-propynyl butylcarbamate (IPBC)], the growth yield (40 h) is 87.8 ± 9.1% and the growth yield (72 h) is 93.1 ± 4.8%.
With `COc1ccc(CCN2CCC(Nc3nc4ccccc4n3Cc3ccc(F)cc3)CC2)cc1` [Astemizole] + CCCCNC(=O)OCC#CI [3-iodo-2-propynyl butylcarbamate (IPBC)], the growth yield by setting is: (40 h) 5.08%; (72 h) 4.3 ± 0.32%.
For `CN(c1nccc(=O)[nH]1)C1CCN(c2nc3ccccc3n2Cc2ccc(F)cc2)CC1` [Mizolastine] + CCCCNC(=O)OCC#CI [3-iodo-2-propynyl butylcarbamate (IPBC)], the growth yield reads like this: (40 h) 70.2 ± 3.2%; (72 h) 88.1 ± 4.8%.
The matching figures for `Clc1ccc(Cn2c(CN3CCCC3)nc3ccccc32)cc1` [Clemizole hydrochloride] + CCCCNC(=O)OCC#CI [3-iodo-2-propynyl butylcarbamate (IPBC)]: 73.5 ± 1.4% and 98.5 ± 1.4%.
The matching figures for `CC(C)NCC(O)COc1ccc(CCOCC2CC2)cc1` (centres undefined) [Betaxolol hydrochloride] + CCCCNC(=O)OCC#CI [3-iodo-2-propynyl butylcarbamate (IPBC)]: 90.2 ± 11% and 99.4 ± 4.2%.
Consider `NC[C@H]1O[C@H](O[C@H]2[C@H](O[C@@H]3O[C@H](CO)[C@@H](O)[C@H]3O)[C@@H](O)[C@H](N)C[C@@H]2N)[C@H](N)[C@@H](O)[C@@H]1O` [Ribostamycin sulfate salt] + CCCCNC(=O)OCC#CI [3-iodo-2-propynyl butylcarbamate (IPBC)], for which the growth yield by setting is: (40 h) 91.5 ± 6.3%; (72 h) 96.1 ± 3.4%.
For `Cc1cccn2c(=O)c(-c3nnn[nH]3)cnc12` [Pemirolast potassium] + CCCCNC(=O)OCC#CI [3-iodo-2-propynyl butylcarbamate (IPBC)], the growth yield was 72.7 ± 1.9% (40 h) and 84.4 ± 2% (72 h).
